We go through ten compounds from PubChem BioAssay (NCATS).

“And” between values parts separate entries of the source, which are not always exact repeats. Equal entries are not always repeated. Records with an inconclusive call do not appear. The source made the active and inactive calls. Unless noted, the call rests on the fitted dose curve; in most records, active means well fitted curve in the direction sought with a large enough effect; inconclusive means small, poorly fitted or top-dose-only effect, or another doubt; inactive means no such curve, though single readings can be large; an effect the other way counts as inactive or inconclusive.

In experiment [1] the target is T1, Hexokinase-4 (Homo sapiens) + Glucokinase regulatory protein (Homo sapiens) (UniProt P35557+Q14397). The experiment is described as follows: qHTS assay for inhibitors of recombinant human GCK-GKRP interaction: Diaphorase-coupled assay (AID 743205). The procedure, abridged: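 Resorufin fluorescence (525/590 nm), read each minute over 30 min, reports GCK activity coupled via G6PDH and diaphorase. Reaction: 10 nM GST-GCK, 10 nM FLAG-GKRP, 5 mM glucose, 0.4 mM ATP, 0.15 mM NADP+, 0.1 mM resazurin.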
T1 sequence (P35557 whole entry, looked up): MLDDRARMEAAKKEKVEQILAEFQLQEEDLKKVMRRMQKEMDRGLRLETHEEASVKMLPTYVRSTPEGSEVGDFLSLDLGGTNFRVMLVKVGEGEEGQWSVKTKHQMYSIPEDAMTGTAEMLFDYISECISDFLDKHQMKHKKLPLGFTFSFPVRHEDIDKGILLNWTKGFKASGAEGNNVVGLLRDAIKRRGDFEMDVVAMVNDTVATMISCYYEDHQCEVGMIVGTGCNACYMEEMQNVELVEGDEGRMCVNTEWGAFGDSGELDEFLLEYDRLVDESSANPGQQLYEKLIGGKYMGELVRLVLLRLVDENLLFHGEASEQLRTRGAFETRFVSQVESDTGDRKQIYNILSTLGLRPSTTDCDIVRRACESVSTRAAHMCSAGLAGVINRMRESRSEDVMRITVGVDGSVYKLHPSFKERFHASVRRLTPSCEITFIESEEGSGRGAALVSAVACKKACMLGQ
T1 sequence (Q14397 whole entry, looked up): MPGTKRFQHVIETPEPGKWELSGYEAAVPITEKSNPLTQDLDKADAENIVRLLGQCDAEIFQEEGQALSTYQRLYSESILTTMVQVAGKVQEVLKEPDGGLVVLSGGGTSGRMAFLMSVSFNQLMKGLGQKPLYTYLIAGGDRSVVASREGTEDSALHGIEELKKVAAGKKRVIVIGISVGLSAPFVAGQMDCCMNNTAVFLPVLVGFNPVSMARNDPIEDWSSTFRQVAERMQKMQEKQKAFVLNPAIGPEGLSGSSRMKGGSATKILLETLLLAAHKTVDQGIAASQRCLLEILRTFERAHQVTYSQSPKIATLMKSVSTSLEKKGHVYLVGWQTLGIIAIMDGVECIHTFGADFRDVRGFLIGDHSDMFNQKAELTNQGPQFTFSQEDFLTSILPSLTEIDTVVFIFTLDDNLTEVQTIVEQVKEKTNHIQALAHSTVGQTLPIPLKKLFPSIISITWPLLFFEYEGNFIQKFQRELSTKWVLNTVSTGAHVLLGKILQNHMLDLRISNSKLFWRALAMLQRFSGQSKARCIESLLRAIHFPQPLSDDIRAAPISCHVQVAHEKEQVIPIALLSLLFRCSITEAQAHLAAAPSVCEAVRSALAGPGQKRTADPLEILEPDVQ

The target of experiment [2] is T1, Hexokinase-4 (Homo sapiens) + Glucokinase regulatory protein (Homo sapiens). The experiment is described as follows: qHTS assay for inhibitors of recombinant human GCK-GKRP interaction: ADP-Glo assay (AID 743206).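 Further: plate controls were DMSO plus enzyme for no effect and no enzyme for full effect.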 The method in brief: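 GST-GCK and FLAG-GKRP (15 nM each in the dispensed mix, with 2 uM S6P) react with 0.4 mM ATP and 5 mM glucose (final) in Hepes pH 7.6 for 60 min at room temperature. ADP is measured by ADP-Glo luminescence.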

Experiment [3] has the same target. The experiment is described as follows: qHTS assay for inhibitors of recombinant human GCK-GKRP interaction: HTRF assay (AID 743207).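 Further: 0% = DMSO with GCK present and -100% = DMSO wells lacking GCK.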 The method in brief: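 HTRF read-out (ex 320 nm; 615/665 nm emission) after 60 min RT equilibration of 5 nM GST-GCK, 5 nM FLAG-GKRP, 2 uM S6P, compound and anti-FLAG/anti-GST detection antibodies; signal normalized between DMSO wells with and without GCK.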

The nature of experiment [4]: qHTS Assay for Identifying Gametocytocidal Compounds (AID 743244).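 Further: on the % scale 0 is the no-effect control and ±100 the full control effect; actives lower the fluorescent signal which means gametocytes are killed.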 The following applies: P. falciparum 3D7 stage III-V gametocytes, alamarBlue, 72 h; max response: stronger effect = lower value. The procedure, abridged:
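3D7 gametocytes, stages III–V, 20,000/well; cpd 72 h, 37 °C/5% CO2; + alamarBlue 24 h; fluor. Ex 525/Em 598.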

The nature of experiment [5]: qHTS assay for measurement of the activity of small molecule inhibitors on Zika virus induced Caspase-3 activity in human iPSC derived neural progenitor cells (hNPCs) (AID 1224857). Further: % of control where 0% means no effect; nearly all actives have a fitted effect of over 65% in size. The method in brief: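 Cells were plated at 350 per well and grown 16 to 20 hours. Compound pretreatment lasted one hour, after which ZIKV (2 FFU/cell) was added for 6 hours. Percent inhibition was normalized between uninfected and infected controls.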

Experiment [6] can be described thus: qHTS assay for measurement of the activity of small molecule inhibitors on Zika virus induced Caspase-3 activity in human astrocytoma cells (AID 1224859).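 Further: plate controls were ZIKV-infected untreated cells for no effect and uninfected cells for full effect.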 The procedure, abridged:
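Percent inhibition of virus-induced caspase-3/7 signal is calculated against uninfected and ZIKV-infected control cells. Cells are SNB-19, infected at 2 FFU/cell for 6 h after 1 h compound exposure.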

Experiment [7] in a line: qHTS profiling of the MIPE4 collection as inhibitors of Plasmodium falciparum (DD2) proliferation (AID 743345; call rule not given here). The following applies: P. falciparum Dd2 in erythrocytes, SYBR Green DNA, 72 h; at 28.5 µM (top of the series) unless noted. The method in brief:
(§1)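 Erythrocytes infected with P. falciparum (0.3% parasitemia, 2.5% hematocrit) incubated with compounds 72 h at 37 C, 5% CO2. Lysis with saponin/Triton buffer containing SYBR Green I, overnight at room temperature in the dark; DNA fluorescence (485/535 nm) normalised to 0.29 uM artemisinin and DMSO.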

Experiment [8] can be described thus: qHTS profiling of the MIPE4 collection as inhibitors of Plasmodium falciparum (DD2) proliferation (Rep 2) (AID 743346; call rule not given here). The following applies: P. falciparum Dd2 in erythrocytes, SYBR Green DNA, 72 h; at 28.5 µM (top of the series) unless noted. The procedure, abridged:
as §1

Experiment [9] in a line: High-throughput drug toxicity screening in the BPDCN cell line Cal-1 (AID 1224825; call rule not given here). The following applies: Cal-1 BPDCN cell viability, qHTS; at 45.8 µM (top of the series) unless noted. The method in brief: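 Cal-1 cells, 500 per well in phenol-red-free RPMI with 10% FBS, exposed to compounds for 48 hours at 37C, 5% CO2. Viability read by CellTiter-Glo luminescence; percent activity normalized to DMSO (100%) and 9.2 uM bortezomib final (0%).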

Experiment [10] can be described thus: qHTS Screen of the MIPE 4.0 Collection Against Ewings Sarcoma (RDES) (AID 1259252). Further: nearly all actives have a fitted effect of over 35% in size. Further: potency means the concentration at half of the fitted maximal effect. The procedure, abridged: (§2)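 Viability screen: 48 h incubation at 37C, 95% humidity, 5% CO2 with serially titrated compound, followed by CellTiter-Glo readout.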
A short description of experiment [11]: qHTS Screen of the MIPE 4.0 Collection Against Ewings Sarcoma (TC71) (AID 1259253). Further: nearly all actives have a fitted effect of over 40% in size. Further: potency means the concentration at half of the fitted maximal effect. The method in brief:
as §2

Experiment [12] in a line: qHTS Screen of the MIPE 4.0 Collection Against Ewings Sarcoma (EW8) (AID 1259255). Further: nearly all actives have a fitted effect of over 35% in size. Further: potency means the concentration at half of the fitted maximal effect.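 On viability: 100% = DMSO-treated cells and 0% = medium-only wells without cells.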 The procedure, abridged: as §2
The nature of experiment [13]: qHTS assay for small molecule agonists of the antioxidant response element (ARE) signaling pathway measured by Nrf2-dependant transcriptional activity - cell viability counter screen (AID 720653; active means well fitted curve in the direction sought with a large enough effect in the repeat runs; an effect the other way counts as inactive or inconclusive; further: on the % scale 0 is the no-effect control and ±100 the full control effect). Conditions: ARE-bla HepG2 viability, CellTiter-Glo ATP luminescence, 16 h; max response: stronger effect = lower value. The procedure, abridged: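 ARE-bla HepG2 cells treated with compounds for 16 h at 37C; this counter screen measures viability as intracellular ATP by CellTiter-Glo luminescence after 30 min at room temperature.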

Experiment [14] in a line: qHTS assay for cell viability of the p53RE-bla HCT-116 cell line (AID 743292). Further: on the % scale 0 is the no-effect control and ±100 the full control effect; nearly all actives have a fitted effect of over 55% in size. The procedure, abridged: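 Readout: CellTiter-Glo luminescence after 30 min RT. Treatment: compounds in DMSO, 16 h, 37 C. Cells: CellSensor p53RE-bla HCT-116, 4,000/well, preincubated 5 h.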
A short description of experiment [15]: qHTS profiling of the MIPE4 collection as inhibitors of Plasmodium falciparum (HB3) proliferation (AID 743347; call rule not given here;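 further: plate controls were DMSO vehicle wells for no effect and artemisinin wells for full effect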). Conditions: P. falciparum HB3 in erythrocytes, SYBR Green DNA, 72 h; at 28.5 µM (top of the series) unless noted. The procedure, abridged: as §1
Experiment [16] is described as follows: qHTS profiling of the MIPE4 collection as inhibitors of Plasmodium falciparum (3D7) proliferation (AID 743344; call rule not given here;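 further: scaled between DMSO vehicle wells and 0.29 µM artemisinin as full inhibition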). The following applies: P. falciparum 3D7 in erythrocytes, SYBR Green DNA fluorescence, 72 h; at 28.5 µM (top of the series) unless noted. The method in brief:
as §1

Regarding `CC(=O)CCCCn1c(=O)c2c(ncn2C)n(C)c1=O`, the outcome in experiment [1], in experiment [2] and in [3] was inactive. Also, the max response in experiment [4] was -1.45% (inactive) and 1.03% (inactive). In addition, the Potency result in experiment [5] and in [6] was “inactive” in each case.

As for `Oc1ccc(C2=Cc3ccc(O)cc3OC2)cc1`, the parasite growth remaining, % of DMSO control (lower = more inhibition) in experiment [7] came out at 34.7%. Moreover, in experiment [8], the parasite growth, % of control (lower = inhibition) is 27.9%. The viability (% of control) in experiment [9] turned out to be 3.88%. For the same compound, the results for the Potency in experiment [10], in experiment [11] and in experiment [12] were 5.9 µM (active), 3.72 µM (active) and 6.62 µM (active), respectively.

Turning to `CC(=O)O[C@]1(C(C)=O)CC[C@H]2[C@@H]3C=C(Cl)C4=CC(=O)[C@@H]5C[C@@H]5[C@]4(C)[C@H]3CC[C@@]21C`, the max response in [13] was -29.6% (inactive) and -20.9% (inactive). For the same compound, the result in experiment [1], in experiment [2] and in [3] was inactive. Moreover, the Potency entry in experiment [14], in [5] and in experiment [6] was “inactive” throughout.

Take `CC(C)(C)c1ccc(C(O)CCCN2CCC(C(O)(c3ccccc3)c3ccccc3)CC2)cc1` (stereo not drawn): the Potency entry in [5] and in experiment [6] was “inactive” each time.

On to `O=C1NC(=O)C(c2ccccc2)(c2ccccc2)N1`, for which the max response in [13] is -13.1% (inactive) and -3.11% (inactive) and 0.97% (inactive). Moreover, the result in experiment [1], in [2] and in experiment [3] was inactive. Moreover, the Potency entry in experiment [14], in [5] and in experiment [6] was “inactive” each time.

On to `CC(=Cc1ccccc1)C=C1SC(=S)N(CC(=O)O)C1=O`, for which the parasite growth remaining, % of DMSO control (lower = more inhibition) in experiment [7] worked out at 102%. Further, in experiment [8], the parasite growth, % of control (lower = inhibition) turned out to be 81.2%. The compound also came in with a growth, % of control in experiment [15] of 98.1%. Also, the viability (% of control) in experiment [9] amounted to 125%. Besides, the Potency result in [10], in experiment [11] and in [12] was “inactive” each time.

Consider `Clc1ccc(Cn2c(CN3CCCC3)nc3ccccc32)cc1`, for which the outcome in experiment [1], in experiment [2] and in experiment [3] was inactive. In addition, the Potency entry in [5] and in [6] was “inactive” each time.

For `NCCS`, the result in experiment [1], in experiment [2] and in experiment [3] was inactive. Further, in experiment [4], the max response is -3.42% (inactive) and 10.4% (inactive) and 19.2% (inactive). For the same compound, the Potency entry in experiment [5] and in [6] was “inactive” in each case.

As for `COc1ccc(-c2nc(N3CCOCC3)c3sc(CN(C)c4ncc(C(=O)NO)cn4)cc3n2)cn1`, in experiment [16], the parasite growth, % of DMSO control worked out at 5.2%. Moreover, the parasite growth remaining, % of DMSO control (lower = more inhibition) in experiment [7] stood at 6.7%. Moreover, the parasite growth, % of control (lower = inhibition) in experiment [8] amounted to 8.46%. In [15], the growth, % of control was 2.4%. Besides, the viability (% of control) in experiment [9] worked out at 2.7%. Moreover, the Potency entry in experiment [6] is “inactive”.

For `C[N+](C)(C)CCCCCC[N+](C)(C)C`, the result in experiment [1], in experiment [2] and in experiment [3] was inactive. The max response in experiment [4] was 5.46% (inactive) and 9.66% (inactive) and 12.2% (inactive). In addition, the Potency result in experiment [5] and in [6] was “inactive” in each case.
